# Test system: Plasmodium falciparum
# Test: GSK_TCMDC: Inhibition of Plasmodium falciparum 3D7 in whole red blood cells, using parasite LDH activity as an index of growth. Test compounds present at 2uM
# Assay type: functional
row,Structure (SMILES),Inhibition
1,O=C(c1cccc(-c2cccc(-c3nc4cc(F)ccc4[nH]3)c2)c1)N1CCCCC1CN1CCC(O)C1 (configuration not stated),90%
2,NS(=O)(=O)c1cncc(-c2ccc3nccc(-c4cn[nH]c4)c3n2)c1,99%
3,Cc1n[nH]c2cc(F)c(-c3cc(OC[C@@H](N)Cc4ccccc4)cnc3-c3ccoc3)cc12.O=C(O)C(F)(F)F,95%
4,O=C(COc1ccc(F)cc1)NC1CCN(c2ccnc3cc(Cl)ccc23)C1.O=C(O)C(F)(F)F (configuration not stated),100%
5,Cc1ccc2c(=O)cc(CCc3cccc(F)c3F)n(CC(=O)N(Cc3ccc(-c4ccc(C(F)(F)F)cc4)cc3)C3CCN(C(C)C)CC3)c2n1.O=C(O)C(O)C(O)C(=O)O,100%
6,COc1ccc(NC(=O)NC2CCN(CCCCCNC(=O)/C=C/c3ccc(Cl)c(Cl)c3)CC2)cc1,96%
7,CC(C)(C)c1ccc(S(=O)(=O)Nc2cc(Cl)ccc2Cn2ccc(N3CCNCC3)nc2=O)cc1.O=C(O)C(F)(F)F,95%
8,C#CC[C@@H](NC(N)=O)C(=O)O,97%
9,CC1(C)N=C(N)N=C(N)N1OCc1ccc2c(c1)OCO2,93%
10,COc1ccc(-c2cccc(NC(=O)c3ccc(C#N)cc3)c2)cc1CN(C)CCN(C)C.O=C(O)C(F)(F)F,90%
11,CC(C)NCc1ccc(-c2ccc(-c3nc4cc(C(F)(F)F)ccc4[nH]3)cc2)cc1.O=C(O)C(F)(F)F,100%
12,COc1ccc(-c2ccc(NC(=O)c3cccc(Cl)c3)cc2)cc1CN1CCC(O)CC1.O=C(O)C(F)(F)F,100%
13,CCNc1cc(C(=O)N[C@@H](Cc2ccco2)[C@H](O)CNC2CCCCC2)cc(N2CCCCS2(=O)=O)c1.Cl,91%
14,CN1CCN(CCCN(C(=O)Nc2cc(C(F)(F)F)cc(C(F)(F)F)c2)c2ccccc2Cc2ccccc2)CC1,89%
15,O=C(NCCN1CCCC1)c1cccc(-c2ccc(-c3nc4cc(F)ccc4[nH]3)cc2)c1,99%
16,O=C(Nc1cccc(CN2CCCN(Cc3cccc(O)c3)CC2)c1)c1cc2ccccc2s1.O=C(O)C(F)(F)F,100%
17,O=C(O)C(F)(F)F.O=S(=O)(NCCN1CCCC1)c1ccc(-c2cccc(CNCc3ccccc3)c2)s1,94%
18,COc1cccc(CN2CCC(C(=O)Nc3ccc(-c4nc5ccccc5[nH]4)cc3)CC2)c1,100%
19,N#Cc1ccc2[nH]cc(-c3cn4cc(SC5CCCC5)ccc4n3)c2c1,92%
20,Cc1cccc(-c2cccc3c(NC(=O)N4CCc5cc6nccc(N7CCN8CCC[C@H]8C7)c6cc54)cccc23)n1.Cl,94%
21,Cc1ccnc(NC(c2cccc(OCc3ccccc3)c2)c2ccc3cccnc3c2O)c1 (configuration not stated),95%
22,COC(=O)c1c(NC(=O)c2cccc(C(F)(F)F)c2)sc2c1CCN(Cc1ccccc1)C2.Cl,84%
23,COc1cc(NCC2(CNCc3cn(Cc4ccccc4)c4ccccc34)CCCCC2)nc2ccccc12.Cl,95%
24,Br.CC1(C)NC(N)=NC(=N)N1OCCCOc1ccccc1N,93%
25,O=C(O)C(F)(F)F.c1ccc(C(c2ccccc2)N2CCC(NCc3ccc(OCCCN4CCCCC4)cc3)CC2)cc1,100%
26,Fc1ccc(-c2cc3ncnc(N4CCN(CCN5CCCC5)CC4)c3s2)cc1,98%
27,Cc1cccc(CN2CCCN(Cc3cccc(C(=O)Nc4ccc(C(C)(C)C)cc4)c3)CC2)c1.O=C(O)C(F)(F)F,89%

# Test system: Plasmodium falciparum
# Test: GSK_TCMDC: Inhibition of Plasmodium falciparum Dd2 in whole red blood cells, using parasite LDH activity as an index of growth. Test compounds present at 2uM
# Assay type: functional
row,Structure (SMILES),Inhibition
1,COC(=O)c1cccc(CNCc2ccc(-c3ccc(-c4nc5cc(F)ccc5[nH]4)cc3)cc2)c1.O=C(O)C(F)(F)F,95%
2,O=C(O)C(F)(F)F.c1ccc(CCNCc2ccc(-c3cccc(-c4nc5ccccc5[nH]4)c3)cc2)nc1,87%
3,Cc1cc(N[C@@H](Cc2ccccc2)C(=O)NCCc2ccccc2)nc(NCC2CCCCC2)n1.O=C(O)C(F)(F)F,95%
4,Cc1ccc2[nH]c(-c3cc(-c4cccc(C#N)c4)cnc3N)nc2c1.O=C(O)C(F)(F)F,99%
5,O=C(c1ccc(-c2ccc(-c3nc4ccccc4[nH]3)s2)cc1)N1CCCCC1CN1CCC(O)C1 (configuration not stated),55%
6,COCc1cc(C)nc2sc(C(=O)Nc3cc(C(C)(C)C)ccc3O)c(N)c12,57%
7,Cn1c2c(c3ccccc31)CN(CCC1(c3ccc(Cl)c(Cl)c3)CN(C(=O)Cc3ccccc3)CCO1)CC2 (configuration not stated),91%
8,O=C(Nc1ccc(OC2CCN(Cc3ccc(F)cc3)CC2)c(Cl)c1)c1ccsc1.O=C(O)C(F)(F)F,90%
9,O=C(/C=C/c1ccc(Cl)c(Cl)c1)NCCCCN1CCCN(C(=O)Nc2ccc(Cl)c(Cl)c2)CC1,1%
10,CC(C)(C)c1ccc(CN2CCC(NC(=O)c3ccc(-c4cccc(C(F)(F)F)c4)s3)CC2)cc1.O=C(O)C(F)(F)F,96%
11,CC(C)Nc1nc(NC2CCCCC2)nc(N2CCCCCCC2)n1,96%
12,Br.CC1(C)NC(N)=NC(=N)N1OCCCOc1ccc(N)cc1,95%
13,CC(C)NCc1cccc(-c2ccc(-c3nc4cc(C(F)(F)F)ccc4[nH]3)cc2)c1.O=C(O)C(F)(F)F,96%
14,O=C(c1cccc(-c2cccc(-c3nc4cc(F)ccc4[nH]3)c2)c1)N1CCCCC1CN1CCC(O)C1 (configuration not stated),100%
15,NS(=O)(=O)c1cncc(-c2ccc3nccc(-c4cn[nH]c4)c3n2)c1,100%
16,Cc1n[nH]c2cc(F)c(-c3cc(OC[C@@H](N)Cc4ccccc4)cnc3-c3ccoc3)cc12.O=C(O)C(F)(F)F,15%
17,O=C(COc1ccc(F)cc1)NC1CCN(c2ccnc3cc(Cl)ccc23)C1.O=C(O)C(F)(F)F (configuration not stated),100%
18,Cc1ccc2c(=O)cc(CCc3cccc(F)c3F)n(CC(=O)N(Cc3ccc(-c4ccc(C(F)(F)F)cc4)cc3)C3CCN(C(C)C)CC3)c2n1.O=C(O)C(O)C(O)C(=O)O,49%
19,COc1ccc(NC(=O)NC2CCN(CCCCCNC(=O)/C=C/c3ccc(Cl)c(Cl)c3)CC2)cc1,1%
20,CC(C)(C)c1ccc(S(=O)(=O)Nc2cc(Cl)ccc2Cn2ccc(N3CCNCC3)nc2=O)cc1.O=C(O)C(F)(F)F,74%

row,Structure (SMILES),Inhibition
1,C#CC[C@@H](NC(N)=O)C(=O)O,0%
2,CC1(C)N=C(N)N=C(N)N1OCc1ccc2c(c1)OCO2,86%
3,COc1ccc(-c2cccc(NC(=O)c3ccc(C#N)cc3)c2)cc1CN(C)CCN(C)C.O=C(O)C(F)(F)F,18%
4,CC(C)NCc1ccc(-c2ccc(-c3nc4cc(C(F)(F)F)ccc4[nH]3)cc2)cc1.O=C(O)C(F)(F)F,98%
5,COc1ccc(-c2ccc(NC(=O)c3cccc(Cl)c3)cc2)cc1CN1CCC(O)CC1.O=C(O)C(F)(F)F,12%
6,CCNc1cc(C(=O)N[C@@H](Cc2ccco2)[C@H](O)CNC2CCCCC2)cc(N2CCCCS2(=O)=O)c1.Cl,57%
7,CN1CCN(CCCN(C(=O)Nc2cc(C(F)(F)F)cc(C(F)(F)F)c2)c2ccccc2Cc2ccccc2)CC1,92%
8,O=C(NCCN1CCCC1)c1cccc(-c2ccc(-c3nc4cc(F)ccc4[nH]3)cc2)c1,85%
9,O=C(Nc1cccc(CN2CCCN(Cc3cccc(O)c3)CC2)c1)c1cc2ccccc2s1.O=C(O)C(F)(F)F,75%
10,O=C(O)C(F)(F)F.O=S(=O)(NCCN1CCCC1)c1ccc(-c2cccc(CNCc3ccccc3)c2)s1,43%
11,COc1cccc(CN2CCC(C(=O)Nc3ccc(-c4nc5ccccc5[nH]4)cc3)CC2)c1,84%
12,N#Cc1ccc2[nH]cc(-c3cn4cc(SC5CCCC5)ccc4n3)c2c1,21%
13,Cc1cccc(-c2cccc3c(NC(=O)N4CCc5cc6nccc(N7CCN8CCC[C@H]8C7)c6cc54)cccc23)n1.Cl,68%
14,Cc1ccnc(NC(c2cccc(OCc3ccccc3)c2)c2ccc3cccnc3c2O)c1 (configuration not stated),88%
15,COC(=O)c1c(NC(=O)c2cccc(C(F)(F)F)c2)sc2c1CCN(Cc1ccccc1)C2.Cl,61%
16,COc1cc(NCC2(CNCc3cn(Cc4ccccc4)c4ccccc34)CCCCC2)nc2ccccc12.Cl,12%
17,Br.CC1(C)NC(N)=NC(=N)N1OCCCOc1ccccc1N,95%
18,O=C(O)C(F)(F)F.c1ccc(C(c2ccccc2)N2CCC(NCc3ccc(OCCCN4CCCCC4)cc3)CC2)cc1,100%
19,Fc1ccc(-c2cc3ncnc(N4CCN(CCN5CCCC5)CC4)c3s2)cc1,40%
20,Cc1cccc(CN2CCCN(Cc3cccc(C(=O)Nc4ccc(C(C)(C)C)cc4)c3)CC2)c1.O=C(O)C(F)(F)F,40%

# From ChEMBL document CHEMBL1157539, “Thousands of chemical starting points for antimalarial lead identification” (Nature, 2010)
